The campaign covered roughly 300,000 compounds. About 5,400 (1.8%) were called active. Not shown: some 28% with an inconclusive outcome. The sample holds actives, similar compounds and a random draw of the others, so the mix is not that of the screen. Calls follow the shape of the full dose curve; tested in HEK293 cells.
Test: qHTS for inhibitors of binding or entry into cells for Marburg Virus
Details: Marburg virus pseudotyped entry inhibition, cell reporter; series mostly up to 37.8 µM; activity change, negative = inhibition: at the top concentration
% is scaled to controls: 0 for no effect and ±100 for the full control effect; potency is read from the fitted curve at half-maximal effect.

| Compound | activity change, negative = inhibition | Potency |
| --- | --- | --- |
| CCOc1ccc(NC(=O)C(C)N2C(=O)c3ccccc3C2=O)cc1 (configuration not stated) | 3.67% (inactive) | – |
| CC1CCCCC1NC(=O)COc1ccc(C#N)cc1 (configuration not stated) | -11.3% (inactive) | – |
| CCOc1ccc(NC(=O)CN(C)C(=O)c2cccc(S(=O)(=O)N3CCCC3)c2)cc1OCC | – | inactive |
| COc1ccc(NC(=O)c2nc(-n3nc(C)cc3C)ccc2Cl)cc1Cl | 9.49% (inactive) | – |
| COc1ccc(C2=NC3(CCCCC3)N(CC(=O)Nc3ccc(C(C)C)cc3)C2=O)cc1 | – | 11.2 µM (active) |
| O=C(Cc1cccs1)N1CCCC(c2nc(-c3ccc(S(=O)(=O)N4CCCC4)cc3)no2)C1 (configuration not stated) | -24.4% (inactive) | – |
| Cc1cccc(NC(=O)/C=C/c2ccc3c(c2)OCO3)n1 | – | 6.51 µM (active) |
| Cc1cc(NC(=O)CSc2nnc(-c3ccco3)n2N)no1 | -29.8% (inactive) | – |
| O=C(CN1C(=O)/C(=C\c2ccc(C(F)(F)F)cc2)Sc2ccccc21)NCc1ccco1 | – | inactive |
| COc1cc(/C=N/NC(=O)c2ccccc2)ccc1OS(=O)(=O)c1ccccc1 | – | 9.2 µM (active) |
| Cc1ccc2nc(SCC(=O)N3CCN(c4ccccc4)CC3)nc(=O)n2c1 | 20.2% [at 46.1 µM] (inactive) | – |
| CCN1CCN(C(=O)c2ccc(CN(c3ccc(C)c(C)c3)S(C)(=O)=O)cc2)CC1 | -17.9% [at 46.1 µM] (inactive) | – |
| COc1ccc(S(=O)(=O)Nc2ccc(S(=O)(=O)N3CCCCC3)cc2)cc1OC | -2.04% (inactive) | – |
| COc1ccccc1N(CC(=O)Nc1c(C)n(C)n(-c2ccccc2)c1=O)S(=O)(=O)c1ccccc1 | 1.4% (inactive) | – |
| C=CCn1c(COc2cccc3cccnc23)nnc1SCC(=O)OC | 0.388% (inactive) | – |
| COc1cc2[nH]c(O)c(C=O)c2cc1OC | 0.231% [at 46.1 µM] (inactive) | – |
| Cc1cccc2nc(CSc3nc4[nH]ncc4c(=O)n3-c3cccc(Cl)c3)cc(=O)n12 | – | 7.31 µM (active) |
| Cc1ccc(S(=O)(=O)N2CCC(C(=O)N3CCCCCCC3)CC2)cc1 | 6.29% [at 46.1 µM] (inactive) | – |
| CC(NC(=O)c1cccc(S(=O)(=O)N2CCc3ccccc3C2)c1)c1ccco1 (configuration not stated) | -28.7% (inactive) | – |
| CSCCC(NC(=O)c1ccccc1)C(=O)N1CCN(Cc2ccc(Cl)cc2)CC1 (configuration not stated) | – | 11.2 µM (active) |
| COc1ccc(OC)c(Cc2cnc3nc(N)nc(N)c3c2C)c1 | – | 0.112 µM (active) |
| COc1ccc(C(=O)COC(=O)c2c(C)noc2C)cc1Cl | 7.27% [at 46.1 µM] (inactive) | – |
| Cc1ccc(-c2cn3cc([N+](=O)[O-])ccc3n2)cc1 | – | 3.66 µM (active) |
| COCCNCCOCCOc1cccc(OC)c1 | -0.109% (inactive) | – |
| CCOc1ccc(C2NC(=S)NC3=C2CCc2ccccc23)cc1 (configuration not stated) | – | 7.94 µM (active) |
| CN(C)CCn1c2c(c(SCC(=O)Nc3ccccc3C(F)(F)F)nc1=O)CCCC2 | 28.8% (inactive) | – |

| Compound | activity change, negative = inhibition | Potency |
| --- | --- | --- |
| CCN(CC)c1ccc(/C=N/Nc2nc(C)cc(=O)[nH]2)cc1 | -19.9% (inactive) | – |
| C=CC1=C(C)C2=NC1=CC1=NC(=CC3=NC(=CC4=NC(=C2)C(C)=C4CCC(=O)O)C(CCC(=O)O)=C3C)C(C=C)=C1C | -14.8% (inactive) | – |
| Cc1cc(S(=O)(=O)N2CCOCC2)ccc1OCC(=O)N1CCOCC1 | 1.56% [at 46.1 µM] (inactive) | – |
| O=C1CC(C(=O)O)NC(=S)N1 (configuration not stated) | 0.164% [at 46.1 µM] (inactive) | – |
| CCS(=O)(=O)Nc1ccc(C(=O)NCCSc2ccccc2)cc1 | 3.27% (inactive) | – |
| Cc1c(C(=O)NCCN2CCOCC2)sc2nc(-c3ccc(F)cc3)cn12 | -11.1% (inactive) | – |
| O=C1CC2(CCCC2)C(=O)N1CN1CCN(S(=O)(=O)c2ccc(F)cc2F)CC1 | -2.46% (inactive) | – |
| Cc1cccc(C(CC(=O)NCC2(c3ccccc3)CCCC2)c2ccccc2)c1O (configuration not stated) | – | 10 µM (active) |
| O=C(CSc1nc(C2CC2)nc2ccccc12)Nc1cccc(O)c1 | -15.4% [at 46.1 µM] (inactive) | – |
| CCOc1cc(N2CCOCC2)c(OCC)cc1NC(=O)COc1cccc2cccnc12 | – | 4.47 µM (active) |
| COC1C(CO)OC(n2cnc3c(=S)nc(N)[nH]c32)C1O (configuration not stated) | 21% (inactive) | – |
| CCOc1ccc(C2c3[nH]c4ccccc4c3CCN2Cc2cccn2-c2ncccn2)cc1 (configuration not stated) | – | 3.16 µM (active) |
| CCN(CCCNC(=O)c1cc2c(=O)n(CC)c3ccccc3c2s1)Cc1ccccc1 | – | 4.47 µM (active) |
| Cc1cc(NC(=O)C(C)SCC(=O)Nc2ccccc2N2CCCCC2)no1 (configuration not stated) | -30% (inactive) | – |
| Cc1nc2ccccc2c(C(=O)O)c1-c1ccccn1 | 17.2% [at 46.1 µM] (inactive) | – |
| COC(=O)c1ccc(C(=O)NC2CC(C)(C)Cc3c2cnn3-c2ccc(F)cc2)nc1 (configuration not stated) | -10.5% (inactive) | – |
| O=C(c1ccc(S(=O)(=O)N2CCCC2)cc1)N1CCN(c2ccccc2F)CC1 | 2.26% (inactive) | – |
| CCc1ccccc1N(CC(=O)NCC1CCCO1)C(=O)CCC(=O)Nc1nccs1 (configuration not stated) | 5.09% [at 46.1 µM] (inactive) | – |
| COc1c(O)ccc2c1-c1c3c(cc4c1C(C2)N(C)CC4)OCO3 (configuration not stated) | 3.76% (inactive) | – |
| Nc1ccc2c(c1)C(=Cc1cccnc1)c1ccccc1-2 | -9.88% (inactive) | – |
| CCNC(=O)CCc1nc(-c2ccc(C(C)(C)C)cc2)no1 | – | 8.91 µM (active) |
| Cc1ccc2cc(CN(c3ccc(C)c(C)c3)S(C)(=O)=O)c(=O)[nH]c2c1 | – | 10 µM (active) |
| COc1ccc(CCNC(=O)C(Sc2ccccn2)c2ccccc2)cc1OC (configuration not stated) | -0.361% (inactive) | – |
| Cc1ccc(NC(=O)COc2coc(CN3CCc4ccccc4C3)cc2=O)cc1Cl | 13.1% (inactive) | – |
| CCOc1ccc(CC(=O)NCCS(=O)(=O)N2CCN(c3ccccc3)CC2)cc1 | 12.2% (inactive) | – |
| Cc1ccc(N2CC(C(=O)Nc3ccc(N(C)C)cc3)CC2=O)cc1Cl (configuration not stated) | 1.2% [at 46.1 µM] (inactive) | – |

| Compound | activity change, negative = inhibition | Potency |
| --- | --- | --- |
| C/C(=N\NC(=O)Cc1ccc(Br)cc1)c1cccnc1 | 7.54% [at 46.1 µM] (inactive) | – |
| CCc1ccc(N(C(=O)c2csnn2)C(C(=O)NC2CCCCC2)c2ccncc2)cc1 (configuration not stated) | 6.59% [at 46.1 µM] (inactive) | – |
| CN(Cc1ccccc1)C(=O)COC(=O)/C=C/c1ccc2c(c1)OCO2 | 25.9% (inactive) | – |
| CC(C)Oc1ccc(S(=O)(=O)N2CCOCC2)cc1NC(=O)C1CSC2(C)CCC(=O)N12 (configuration not stated) | -14.7% [at 46.1 µM] (inactive) | – |
| COc1cccc(C(=O)N2CCCC(CCC(=O)NCc3ccc(F)c(F)c3)C2)c1 (configuration not stated) | -21.9% (inactive) | – |
| Fc1ccc(N2CCN(Cc3ccc4c(c3)OCO4)CC2)cc1 | 22.5% (inactive) | – |
| CCOC(=O)N1CCN(C(=O)c2ccc(CN(c3ccc(C)c(C)c3)S(C)(=O)=O)cc2)CC1 | -7.05% (inactive) | – |
| Cc1ccc(OCc2nnc(SC3CCc4ccccc4C3=O)n2C)cc1 (configuration not stated) | 11.2% (inactive) | – |
| COc1cc(/C=C2\C(=N)N3N=C(CC(=O)N4CCOCC4)SC3=NC2=O)cc(OC)c1OC | 0.659% [at 46.1 µM] (inactive) | – |
| Cc1ccc(-c2cc(N)on2)cc1 | 6.12% (inactive) | – |
| CC(C)CCNC(=O)c1ccc2c(Cl)c3c(nc2c1)CCC3 | – | 10 µM (active) |
| O=C(CSc1nc2[nH]ncc2c(=O)n1-c1ccccc1)N1CCCc2ccccc21 | 4.12% (inactive) | – |
| CCOC(=O)c1sc2nc(CSc3ccccc3)[nH]c(=O)c2c1C | – | 8.91 µM (active) |
| O=C(COC(=O)c1cccc(Cl)c1)NC(=O)NCc1ccccc1 | 4.11% (inactive) | – |
| Nc1cc(=O)n(Cc2ccccc2)c(=O)n1Cc1ccccc1 | 17% (inactive) | – |
| COc1ccc(C2(c3ccc(OC)cc3)NC(=O)N(CC(=O)Nc3cc(C)on3)C2=O)cc1 | -25.4% [at 46.1 µM] (inactive) | – |
| CCCCn1c(N)c(N(CC(C)C)C(=O)c2ccc(Br)o2)c(=O)[nH]c1=O | 17.7% [at 46.1 µM] (inactive) | – |
| COc1ccc(S(=O)(=O)N2CCCCC2)cc1Br | -2.99% (inactive) | – |
| CC(C)(C)C(=O)Nc1cccc(-c2ccc[nH]2)n1 | -0.354% (inactive) | – |
| COc1ccc2oc(N)nc2c1 | 10.7% (inactive) | – |
| O=C(O)c1ccc(N/N=C/c2cn(-c3ccccc3)nc2-c2cccs2)cc1 | – | 4.47 µM (active) |
| Cc1c(NC(=O)Nc2cccc([N+](=O)[O-])c2)c(=O)n(-c2ccccc2)n1C | 12.1% [at 46.1 µM] (inactive) | – |
| CCOc1ccc(NC(=O)CN(C)C(=O)COc2cccc(CC)c2)cc1OCC | 15% (inactive) | – |
| N[C@@H](Cc1ccccc1)C(=O)N1CCC(C(=O)NCC(=O)Nc2ccc(F)cc2)CC1 | 6.98% [at 46.1 µM] (inactive) | – |
| NC(=O)C1(N2CCCC2)CCN(Cc2ccccc2)CC1 | -9.61% (inactive) | – |
| COc1ccccc1CC(=O)NCCc1c[nH]c2ccccc12 | -23.9% [at 46.1 µM] (inactive) | – |

| Compound | activity change, negative = inhibition | Potency |
| --- | --- | --- |
| CCOc1ccc2nc(N(CCN(C)C)C(=O)c3ccc4ccccc4c3)sc2c1 | -10.7% [at 46.1 µM] (inactive) | – |
| CCOC(=O)c1cn(CC(=O)Nc2ccc(C(C)C)cc2)nn1 | 0.84% (inactive) | – |
| CC(=O)Nc1ccc(Nc2ncnc3c2nnn3Cc2ccccc2Cl)cc1 | -1.38% [at 46.1 µM] (inactive) | – |
| CCC(=O)N(Cc1ccccc1)c1ccccn1 | 9.74% (inactive) | – |
| COc1ccccc1-n1c(=S)[nH]c2c(sc(=S)n2-c2ccc(C)cc2C)c1=O | -1.23% [at 46.1 µM] (inactive) | – |
| O=C(CSC(=S)N1CCOCC1)c1cc(Br)cc(Br)c1O | 11.4% [at 46.1 µM] (inactive) | – |
| CN(CC(=O)NCCc1ccc(S(N)(=O)=O)cc1)CC(=O)Nc1ccc(Cl)cc1 | 12.9% (inactive) | – |
| Cc1c(NC(=O)CN(C)CC(=O)Nc2ccc(F)c(F)c2F)c(=O)n(-c2ccccc2)n1C | -3.68% (inactive) | – |
| Oc1cccc(C2c3[nH]c4ccccc4c3CCN2Cc2cnn(-c3ccccc3)c2)c1 (configuration not stated) | -8.18% [at 46.1 µM] (inactive) | – |
| O=C(COc1cccnc1[N+](=O)[O-])Nc1ccc(Cl)cc1F | 17.4% [at 46.1 µM] (inactive) | – |
| O=C(Cc1c[nH]c2ccccc12)OCCOC(=O)Cc1c[nH]c2ccccc12 | – | 18.3 µM (active) |
| CCC1CCCCN1C(=S)Nc1ccc(S(=O)(=O)Nc2ncccn2)cc1 (configuration not stated) | -1.62% (inactive) | – |
| Cc1cc(Nc2ccc(Cl)cc2)nc(N2CCOCC2)n1 | – | 7.94 µM (active) |
| C(=N/Nc1cc(N2CCOCC2)nc(N2CCOCC2)n1)/c1ccccc1 | – | 2.51 µM (active) |
| Oc1ccc(N2CCN(C(=S)NCc3ccccc3)CC2)cc1 | – | 3.16 µM (active) |
| CCOC(=O)N/N=C1\C[C@@H](O)[C@@H](O)[C@@H]2[C@@H]3C(=O)N(C4CCCCC4)C(=O)[C@@H]3CC[C@@H]12 | 19.7% [at 14.2 µM] (inactive) | – |
| COc1ccc(NS(=O)(=O)c2ccc(N3CCOCC3)c(NC(=O)c3ccccc3Br)c2)cc1 | – | 2.51 µM (active) |
| Cc1ccc(-c2csc(NC(=O)C3=COCCO3)n2)cc1C | -17.8% [at 46.1 µM] (inactive) | – |
| CN(C(=O)CCNC(=O)Cn1ccc2ccccc2c1=O)c1ccc(Br)cc1 | 23.6% [at 46.1 µM] (inactive) | – |
| CC(C)c1ccc(-c2noc(C3CCCN(S(C)(=O)=O)C3)n2)cc1 (configuration not stated) | -30.6% (inactive) | – |
| COc1ccccc1C(=O)Nc1ccc(C)c(S(=O)(=O)N2CCCCC2)c1 | – | 8.91 µM (active) |
| C=CCn1c(=O)n(C)c2c(=O)n(C)c(=O)n(C)c21 | 5.71% [at 46.1 µM] (inactive) | – |
| CCN(CC)CCNc1ccc(Cl)cc1[N+](=O)[O-] | 2.68% (inactive) | – |
| O=C(CN1CCN(c2ccccc2)CC1)Nc1ccc(F)cc1 | 29.4% (inactive) | – |
